The structures appear in SMILES notation. Activity calls are given as the source filed them. The calls were made as follows: active = hit-call score of the fitted dose curve at least 0.9, where 1 is the maximum; inactive = score below 0.9.

Read-out in this assay: C-C motif chemokine 2 (Homo sapiens) (UniProt P13500)
The experiment in a line: BSK_KF3CT_MCP1: BioMAP Diversity Plus: KF3CT Assay for Monocyte Chemoattractant Protein 1 (MCP1/CCL2) Biomarker Activity (AID 2283073). The settings on record: primary human keratinocytes with fibroblasts; actives raise or lower the signal. The protocol: BSK_KF3CT is a cell-based, multiplexed-readout assay that uses keratinocytes and foreskin fibroblasts, a human skin primary cell co-culture, with measurements taken at 24 hours after chemical dosing in a 96-well plate.BSK_KF3CT_MCP1 is an assay component measured in the BSK_KF3CT assay. It measures MCP-1 antibody related to regulation of gene expression using ELISA technology.Data from the assay component BSK_KF3CT_MCP1 was analyzed into 1 assay endpoint. This assay endpoint, BSK_KF3CT_MCP1, was analyzed with bidirectional fitting relative to DMSO as the negative control and baseline of activity. Using a type of binding reporter, gain or loss-of-signal activity can be used to understand changes in the signaling as they relate to the gene CCL2. Furthermore, this assay endpoint can be referred to as a primary readout, because this assay has produced multiple assay endpoints where this one serves a signaling function. To generalize the intended target to other relatable targets, this assay endpoint is annotated to the cytokine intended target family, where the subfamily is chemotactic factor.
The levels of cell surface (or secreted, indicated by the prefix "s") biomarker endpoints were measured by ELISA. Overt cytotoxicity to cells in confluent adherent cultures (all systems other than the BT system) was assessed by measuring total protein levels using sulforhodamine B (SRB) staining in parallel cultures at the time of biomarker measurements, indicated as SRB endpoints. For proliferation assays for adherent cell types, individual cell types are cultured at sub-confluence and relative cell numbers quantified by SRB staining at time points optimized for each system (48 h: 3C and CASM3C systems; 72 h: BT and HDF3CGF systems; 96 h: SAg system). SRB was performed by staining cells with 0.1% SRB after fixation with 10% TCA and reading wells at 560 nm.Viability and proliferation of PBMC (T cells) was quantified by Alamar Blue reduction for the SAg and BT systems. For PBMC viability (referred to as PBMC Cytotoxicity within the assay endpoint names), cells were plated (75,000/well in a 96-well plate) and then chemical samples added for 1 h before addition of activators, SEB and TSST-1 (20 ng/mL final concentration each). Cells were incubated for 90 h. Then, Alamar Blue (20 uL/well) (Invitrogen, Cat DAL1100) was added for 6 h, and the plates were read with a fluorescence microplate reader at 546/580 nm (excitation/emission). For PBMC proliferation, cells were plated and activated as above but incubated for only 16 h prior to addition of Alamar Blue. Plates were read after 6 h.
For `O=C(O)CN(CC(=O)O)CC(=O)O`, the outcome was inactive.

On to `COC(=O)[C@H]1[C@H]2C[C@@H]3c4[nH]c5cc(OC)ccc5c4CCN3C[C@H]2C[C@@H](OC(=O)c2cc(OC)c(OC)c(OC)c2)[C@@H]1OC`, for which the outcome was inactive.

`C=CCCCCCCCCCCCC`: the result was inactive.

Turning to `Cc1cn([C@H]2C=C[C@@H](CO)O2)c(=O)[nH]c1=O`, the result was inactive.

`NCCOCCOCCN`: the result was inactive.

Consider `C#CC(O)C(CC)CCCC` (stereo not given), for which the result was inactive.

With `CCCCC(CC)COC(=O)CCCCCCCC(=O)OCC(CC)CCCC` (stereo not given), the result was inactive.

With `CN(C)CCCN1c2ccccc2Sc2ccc(Cl)cc21`, the result was inactive.

Consider `O=C(N[C@@H](c1ccccc1)[C@@H]1CCCCN1)c1cccc(C(F)(F)F)c1Cl`, for which the outcome was inactive.

Consider `CCCCCCCCCCCCCCCCO`, for which the result was inactive.

As for `CC(C)c1cccc(C(C)C)c1NC(=O)NS(=O)(=O)c1cc(C(C)(C)O)co1`, the outcome was inactive.

Take `CCCCCCCC(=O)OC`: the result was inactive.

As to `CCCCCCC(CCCCCCCCCCC(=O)OCC(COC(C)=O)OC(C)=O)OC(C)=O` (stereo not given), the outcome was inactive.

On to `CC(C)COC(=O)CCCCC(=O)OCC(C)C`, for which the outcome was inactive.

On to `CC(=O)O[C@]1(C(C)=O)CC[C@H]2[C@@H]3C=C(Cl)C4=CC(=O)[C@@H]5C[C@@H]5[C@]4(C)[C@H]3CC[C@@]21C`, for which the result was inactive.

As to `CC1(C)C(=O)NC(=O)N1CO`, the outcome was inactive.

Consider `O=C(Oc1ccccc1)c1cccc(C(=O)Oc2ccccc2)c1`, for which the result was inactive.

Regarding `CCCCC(CC)COP(=O)(OCC(CC)CCCC)OCC(CC)CCCC` (stereo not given), the result was inactive.

Take `O=C1NC(=O)C(c2ccccc2)(c2ccccc2)N1`: the result was inactive.

Turning to `CCCCCCC(C=O)=Cc1ccccc1`, the result was inactive.

Take `c1ccc2occc2c1`: the result was inactive.

For the molecule `CC(=O)S[C@H](C(=O)N[C@H]1Cc2ccccc2[C@H]2CCC[C@@H](C(=O)O)N2C1=O)C(C)C`, the result was inactive.

Take `Oc1ccccc1O`: the concentration at half-maximal activity (AC50) is 1.14 µM (active).

As for `CC(=O)[C@@]1(O)CC[C@H]2[C@@H]3CCC4=CC(=O)CC[C@]4(C)[C@H]3CC[C@@]21C`, the result was inactive.

Consider `N[C@@H](Cc1c[nH]c2ccccc12)C(=O)O`, for which the outcome was inactive.

Consider `CN(C)CCCN(C)CCCN(C)C`, for which the outcome was inactive.

For `CO[C@@H]1COCC[C@@H]1N[C@@H]1CC[C@@](C(=O)N2CCc3ncc(C(F)(F)F)cc3C2)(C(C)C)C1`, the result was inactive.

Regarding `CC(C)c1cccc(C(C)C)c1`, the outcome was inactive.

`COC(=O)CCC(=O)OC`: the result was inactive.

Regarding `COc1ccc(C(=O)Nc2nc3ccccc3c(NCc3ccccc3)c2C#N)cc1`, the outcome was inactive.

Turning to `CCCCOC(=O)CCCCC(=O)OCCCC`, the result was inactive.

As to `NC1CCCCC1`, the result was inactive.

In the case of `Cc1c(C)c2c(c(C)c1O)CCC(C)(COc1ccc(CC3SC(=O)NC3=O)cc1)O2` (stereo not given), the concentration at half-maximal activity (AC50) is 15.1 µM (active).

As to `CCCCC(CC)CO` (stereo not given), the result was inactive.

Take `O=C(O)c1[nH]n(-c2ccc(S(=O)(=O)O)cc2)c(=O)c1N=Nc1ccc(S(=O)(=O)O)cc1`: the result was inactive.

For the molecule `CCC(C)N(C)C(=O)c1cc2ccccc2c(-c2ccccc2Cl)n1` (stereo not given), the outcome was inactive.

In the case of `CC(=O)CC(c1ccccc1)c1c(O)c2ccccc2oc1=O` (stereo not given), the result was inactive.

`CSc1ccc(Oc2ccc(S(N)(=O)=O)cc2CN(C)C)cc1C`: the result was inactive.

Take `CC(C)(O)c1ccc(CNC(=O)c2cccnc2Oc2ccc(F)cc2)cc1`: the result was inactive.

As to `OCC(O)CO`, the outcome was inactive.

A word on the AC50: it is the concentration giving half of the maximal activity seen.

Source of the values: PubChem BioAssay (EPA / NIEHS).
